Hits are enriched below; roughly 6.2% of the tested compounds scored in any of these assays.
Marburg entry inh = qHTS for inhibitors of binding or entry into cells for Marburg Virus; Marburg virus pseudotyped entry inhibition, cell reporter; Potency, µM (highest dose often 37.8 µM), for inactives: at the highest dose activity change, negative = inhibition, hits mostly inhibitors; actives 1.8% (n = 300,000); AID 540276, 2011; calls by dose curve; tested in HEK293 cells; further: potency means the concentration at half of the fitted maximal effect
FMDV inh = High Throughput Screening for Foot and Mouth Disease Virus Antivirals. FMDV antiviral cell-based qHTS. Potency, µM (top dose mostly 57.9 µM), for inactives: at the highest dose activity change, negative = inhibition, hits mostly inhibitors. actives 1.2% (n = 410,000). AID 1159524, 2015; calls by dose curve; tested in HEK293T cells; further: read-out not given here; potency means the concentration at half of the fitted maximal effect; nearly all actives have a fitted effect of over 45% in size
LASV entry inh = qHTS for Inhibitors of binding or entry into cells for Lassa Virus | Lassa virus pseudotype entry inhibition, cell reporter | Potency, µM (top dose mostly 37.9 µM), without a hit: at the top dose activity change, negative = inhibition, most hits filed as inhibitors | actives 1.2% (n = 300,000) | AID 540256, 2011; calls by dose curve; tested in HEK293 cells; further: potency means the concentration at half of the fitted maximal effect; nearly all actives have a fitted effect of over 50% in size
HCMV antiviral = qHTS Assay for inhibitors of the human cytomegalovirus (HCMV); HFF cells, HCMV-luciferase reporter, 72 h; active compounds read low; activity change, negative = inhibition, % at 57.5 µM; actives 4.5% (n = 410,000); AID 1259415, 2018; in the data active means activity change below about -60%; inconclusive means no clear call, values can overlap the other calls; inactive means above about -39%
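Human foreskin fibroblasts infected with luciferase-reporter HCMV at MOI 1 PFU/cell, compounds at two doses. Luciferase measured 72 h post infection; normalized to buffer-only basal and Salinomycin (10uM) controls.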
The depositor's hits bear a star; ? = inconclusive; / = not tested or not shown; + = active, no number; [ ] = another dose, or the depositor's remark. On the % scale 0 is the no-effect control and ±100 the full control effect.

SMILES	Marburg entry inh	FMDV inh	LASV entry inh	HCMV antiviral
Cc1ccccc1-c1ncc(CN2CCC(CO)(CCCc3ccccc3)CC2)cn1	/	-29.7%	/	-64.2*
Cc1nc(-c2cccc(F)c2)sc1CCNC(=O)c1c(F)cccc1Cl	/	5.3%	1.7%[46.1 µM]	-25.5
CC1=C[C@@H](C)O[C@@]2(C1)C(=O)Nc1cccc(Br)c12	0.6%[14.2 µM]	/	?	/
Cc1ccc([N+](=O)[O-])cc1NC(=O)Nc1cccc(F)c1	/	28.2µM*	/	-96.8*
O=C(C[C@@H]1CC[C@@H]2[C@H](COC[C@H](O)CN2CCC(F)(F)F)O1)NCc1ccc2c(c1)OCO2	/	-9.4%	/	1.4
O=C(Cn1cc(SCc2ccccc2F)c2ccccc21)N1CCCCC1	/	8.2%	19.1%[46.1 µM]	0.7
CCC(Sc1nc2nccnc2c(=O)n1Cc1ccc(Cl)cc1)C(=O)NC1CCCCC1 (stereo not given)	/	14.5%	1.8%[46.1 µM]	-20.2
CCCn1c(=N)n(CC(=O)c2ccc(OCC(=O)OC)cc2)c2ccccc21	/	-19.6%	/	-95.5*
C=CCOc1ccc([C@H]2/C(=C(/O)c3ccc(F)cc3)C(=O)C(=O)N2CCCN(C)C)cc1	21.4%	/	/	/
Cc1ccc(/C=C2\C(=O)ON=C2c2ccccc2)o1	-9.5%[46.1 µM]	-4.1%	-5.7%	?
O=C(NCc1cccnc1)Nc1cccc(C(F)(F)F)c1	-2.8%[46.1 µM]	6.4%	19.7%[46.1 µM]	-69.6*
CCOc1ccc2oc(C(=O)NNC(=O)c3ccccc3O)c(C)c2c1	-4.1%[46.1 µM]	23.0%	-7.5%	-72.2*
COc1ccc(C(=O)N2CCc3ccc(NC(=O)c4ccccn4)cc3C2)cc1F	/	?	/	-89.5*
COc1ccccc1C(=O)Nc1ccc(N2CCN(Cc3ccccc3)CC2)cc1	?	?	?	-23.2
O=C(Nc1ccc(-c2nc3ccccc3o2)c(O)c1)c1cc(-n2cnnc2)ccc1Cl	?	12.6µM*	2.9%	-94.5*
Cc1[nH]n(-c2ccccc2)c(=O)c1C(=O)c1ccccc1	-28.7%[46.1 µM]	-1.6%	?	57.6
Cc1cc2c(c(=O)o1)[C@H](Cc1ccccc1)C(C#N)=C(N)O2	18.5%[46.1 µM]	/	/	/
CCOc1ccc(NC(=O)c2cccc(OC(=S)N3CCOCC3)c2)cc1	-18.2%[46.1 µM]	-5.9%	-0.4%	-67.8*
COc1ccc(NC(=O)c2ccc(NCCCN3CCOCC3)c([N+](=O)[O-])c2)cc1	-17.3%	-6.4%	7.1%	-0.6
COc1ccc2c(c1)CCc1cnc(-n3ncc(C(=O)N4CCN(CCO)CC4)c3C3CC3)nc1-2	/	-8.9%	/	/
FC(F)(F)c1ccccc1CN1CCN(C2CCCCCC2)CC1	8.2µM*	-26.1%	?	?
COc1ccc2c(c1)c1c(c(=O)n(-c3cccc(C)c3)c(=O)n1Cc1cccc(Cl)c1)n2C	/	-4.1%	1.4%[46.1 µM]	-67.3*
COc1ccc(Br)cc1CNC(=O)c1cnc2sc(N3CCCC3)nn2c1=O	/	4.0%	0.4%[46.1 µM]	-27.9
CCOC(=O)C1=C(c2ccccc2)NC(=O)NC1c1ccc(O)c(OCC)c1 (stereo not given)	8.8%[46.1 µM]	-23.9%	-14.2%[46.1 µM]	-30.3
O=c1[nH]c2ccc(NCc3ccc(-c4cccc(Cl)c4)o3)cc2[nH]1	?	-16.0%	0.6%[46.1 µM]	-60.6*
SMILES	Marburg entry inh	FMDV inh	LASV entry inh	HCMV antiviral
CCOc1cc2[nH]c(=O)n(CCCCC(=O)N3CCN(c4cccc(Cl)c4)CC3)c(=O)c2cc1OCC	/	25.1µM*	?	6.7
COc1cc(C)c2c(=O)cc(-c3ccccc3)oc2c1	/	47.6%	/	/
Cc1ccc(-n2c(=O)c3sc4ccccc4c3n(CC(=O)NC3CCCC3)c2=O)cc1C	0.2%[46.1 µM]	-11.1%	0.5%[46.1 µM]	-71.1*
COc1ccc2c(c1)-c1c(sn(-c3ccccc3)c1=S)C(C)(C)N2	-12.1%	?	-16.4%	?
COc1ccc(NC(=O)c2cc(S(=O)(=O)N3CCCCCC3)cn2C)cc1Cl	/	0.0%	-1.1%[46.1 µM]	-3.7
Cc1cccc(C(=O)Nc2ccc(C(=O)OCc3cc(=O)n4nc(C5CC5)sc4n3)cc2)c1	/	14.1µM*	3.16µM*	-9.5
c1ccc(-c2cc(-c3nc(-c4ccccn4)no3)c3ccccc3n2)cc1	14.2%	?	?	-15.7
Cc1ccc(OCC(=O)N(Cc2ccco2)Cc2ccc(C)o2)cc1	-0.9%[46.1 µM]	-22.8%	12.7%[46.1 µM]	-32.0
CCCCOc1ccc(C(=O)NCC(=O)NCC(c2cccs2)N2CCOCC2)cc1 (stereo not given)	/	1.4%	/	+
CCOC(=O)c1ccccc1NS(=O)(=O)c1ccc(OCC)cc1	?	-18.0%	2.59µM*	-16.7
CCOC(=O)c1ccc(NC(=O)CSc2nc3c(cc2C#N)N2CCC3CC2)cc1	?	12.6µM*	-15.4%[46.1 µM]	5.5
c1ccc(-c2ccccc2OCCCN2CCCCC2)cc1	?	-25.2%	16.4µM*	-38.2
COc1ccc(OC)c(C(c2nnnn2C2CCCC2)N2CCN(c3ccccc3F)CC2)c1 (stereo not given)	10µM*	11.4%	?	-2.4
O=C(Nc1ccc(S(=O)(=O)N2CCOCC2)cc1)c1ccc([N+](=O)[O-])o1	?	-14.4%	-24.5%	-98.5*
COc1ccccc1CCNC(=O)c1cc(-c2ccncc2)nc2ccc(Br)cc12	?	?	?	-66.2*
O=C(COc1ccc(F)cc1)OCc1cc(=O)n2nc(-c3cccs3)sc2n1	/	1.6%	-0.4%[46.1 µM]	6.3
Cc1ccc(S(=O)(=O)N2CCOCC2)cc1C(=O)Nc1nc(-c2cccnc2)cs1	6.4%	/	-0.3%	-15.6
O=C(Nc1ccc(Nc2ccccc2)cc1)C(Cl)Cl	?	13.4%	?	-63.7*
Cc1cc(C)cc(N=Cc2ccc([N+](=O)[O-])s2)c1	?	0.0%	?	-1.5
Cc1ccc(NC(=O)CSc2nc3nccnc3c(=O)n2CCc2c[nH]c3ccccc23)c(C)c1	/	-9.8%	2.6%[46.1 µM]	2.3
CCOC(=O)Cc1csc(NC(=O)COc2ccccc2)n1	-5.8%	?	-0.5%	52.4
CCOc1ccc(S(=O)(=O)NCC(c2ccco2)S(=O)(=O)c2ccc(F)cc2)cc1 (stereo not given)	/	16.1%	-19.1%[46.1 µM]	-22.0
Cc1cc(S(=O)(=O)Nc2nc(CN3CCOCC3)nc3sc4c(c23)CCC4)cc(C)c1C	22.4%	26.3%	8.4%	-7.5
Cc1onc(C(=O)Nc2cccc(C(F)(F)F)c2)c1[N+](=O)[O-]	/	-25.1%	/	-17.4
COc1cc(NC(=O)c2c3c(nc4ccccc24)CCC3)cc(OC)c1	?	-19.3%	-3.8%	-101.9*
CC(=O)N[C@@H](C)c1nc2ccccc2n1CCCN1CCN(c2nc(-c3ccc(C)cc3)cs2)CC1	/	0.0%	/	-67.5*
Cc1cc(C)c(Cn2c(=O)n(CCC(=O)NCc3ccc4c(c3)OCO4)c(=O)c3ccccc32)c(C)c1	10.7%[46.1 µM]	8.5%	-0.3%[46.1 µM]	-4.1
O=[N+]([O-])c1ccc(-c2nc(-c3ccc(F)cc3)c(-c3ccncc3)[nH]2)cc1	8.2µM*	/	?	/
